This is a sample that favours compounds with a hit; in the whole collection about 6.2% have one here.
Marburg entry inh = inhibitors of Marburg virus binding or cell entry; Potency, µM (highest dose often 37.8 µM), most hits filed as inhibitors; Marburg virus pseudotyped entry inhibition, cell reporter; hit rate 1.8% among 300,000; calls by dose curve; tested in HEK293 cells
FMDV inh = antivirals against foot and mouth disease virus; FMDV antiviral cell-based qHTS; Potency, µM (titrated, usually from 57.9 µM), hits mostly inhibitors; hit rate 1.2% among 410,000; calls by dose curve; tested in HEK293T cells; note: read-out not given here; nearly all actives have a fitted effect of over 45% in size
HCMV antiviral = human cytomegalovirus inhibition; HFF cells, HCMV-luciferase reporter, 72 h; hits give low values; hit rate 4.5% among 410,000; activity change, negative = inhibition, % at 57.5 µM; AID 1259415; in the data active = activity change below about -60%; inconclusive = no clear call, values can overlap the other calls; inactive = above about -39%
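Human foreskin fibroblasts infected with luciferase-reporter HCMV at MOI 1 PFU/cell, compounds at two doses. Luciferase measured 72 h post infection; normalized to buffer-only basal and Salinomycin (10uM) controls.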
Lassa entry inh = inhibitors of Lassa virus binding or cell entry. Lassa virus pseudotype entry inhibition, cell reporter. Potency, µM (series often up to 37.9 µM), hits mostly inhibitors. hit rate 1.2% among 300,000. AID 540256; calls by dose curve; tested in HEK293 cells; note: nearly all actives have a fitted effect of over 50% in size
Numbers stand for hits.

How did CC1CCCN1c1ccnc2cc(Cl)ccc12 (stereo not drawn) do in these assays?
Marburg entry inh: inconclusive; FMDV inh: inactive; HCMV antiviral: inactive; Lassa entry inh: inactive

How did Cc1[nH]c2ccc(F)cc2c1CCN(Cc1cccnc1)C(=S)Nc1ccc(F)cc1 do in these assays?
FMDV inh: inactive; HCMV antiviral: inactive

What do the screens show for `COC(=O)c1c(-c2ccc3ccccc3c2)csc1NC(=O)Cc1ccc(OC)c(OC)c1`?
Marburg entry inh: inconclusive; FMDV inh: 10µM; HCMV antiviral: -83; Lassa entry inh: inconclusive

What do the screens show for `CCN(CC)S(=O)(=O)c1ccc(N2CCOCC2)c(NC(=O)c2ccccc2F)c1`?
Marburg entry inh: inconclusive; FMDV inh: inactive; HCMV antiviral: -65; Lassa entry inh: inconclusive

What do the screens show for `Cc1ccccc1Nc1cc(C)c2c(O)cccc2n1`?
Marburg entry inh: inconclusive; FMDV inh: inactive; HCMV antiviral: -89; Lassa entry inh: inactive

What do the screens show for `CN(C)c1nc(C=C(C#N)C#N)c(Cl)n1-c1ccc(F)cc1`?
Marburg entry inh: inconclusive; FMDV inh: 14µM; HCMV antiviral: -97; Lassa entry inh: inconclusive

How did COc1ccccc1-n1ccnc(SCC(=O)NCc2ccccc2Cl)c1=O do in these assays?
Marburg entry inh: inactive; FMDV inh: inactive; HCMV antiviral: inactive; Lassa entry inh: inactive

What do the screens show for `Cc1ccc(Cl)c(NC(=O)CSc2cccc[n+]2[O-])c1Cl`?
Marburg entry inh: inactive; FMDV inh: inactive; HCMV antiviral: inactive; Lassa entry inh: inactive

How did Nc1ccc2[nH]ncc2c1 do in these assays?
Marburg entry inh: inactive; FMDV inh: inactive; HCMV antiviral: -61.3; Lassa entry inh: inactive

Results for O=C(c1ccco1)N1CCN(C(=S)Nc2ccccc2Cl)CC1 ?
Marburg entry inh: inactive; FMDV inh: inactive; HCMV antiviral: inactive; Lassa entry inh: inactive

What do the screens show for `O=C(CCc1ccccc1)NNC(=S)NCCc1ccccc1`?
FMDV inh: inactive; HCMV antiviral: inactive

Results for CC(C)c1cccc(-c2csc(C(O)c3ccc(F)c(F)c3)n2)c1 (stereo not drawn) ?
FMDV inh: inactive; HCMV antiviral: -70

How did Cc1ccsc1C(=O)C1CCCN(Cc2cccn2-c2ccccn2)C1 (stereo not drawn) do in these assays?
Marburg entry inh: 5.62µM; FMDV inh: inconclusive; HCMV antiviral: -66.2; Lassa entry inh: inconclusive

What do the screens show for `C/C=C(\C)C(=O)NNC(=O)c1sc(-c2ccccc2)nc1C`?
Marburg entry inh: inconclusive; FMDV inh: inactive; HCMV antiviral: inactive; Lassa entry inh: inactive

Results for Cc1cccc(N2CCN(C(=O)CCCSc3nc4ccccc4[nH]3)CC2)c1C ?
Marburg entry inh: inconclusive; FMDV inh: 35µM; HCMV antiviral: inconclusive; Lassa entry inh: inactive

How did Cc1c(C)n(CCN(C)C)c2ccc(C(=O)OCCN(C)C)cc12 do in these assays?
FMDV inh: inactive; HCMV antiviral: inactive

Results for Cc1ccc2c(CNC3CCCCC3)c(C(=O)O)n(Cc3ccc(F)cc3)c2c1 ?
FMDV inh: inactive; HCMV antiviral: inactive; Lassa entry inh: inactive

Results for CN(Cc1ccco1)c1cc(-c2cccc(NS(C)(=O)=O)c2)ncn1 ?
FMDV inh: inactive

What do the screens show for `COC(=O)[C@H]1C[C@H](C(=O)O)[C@@H](C)C1(C)C`?
FMDV inh: inactive; HCMV antiviral: -95

What do the screens show for `Cc1ccc(C=Nc2ccc(N(C)C)cc2)o1`?
Marburg entry inh: inactive; FMDV inh: inactive; HCMV antiviral: -75.7; Lassa entry inh: inconclusive

What do the screens show for `CC(=O)c1ccc(OCC(O)CN2CCN(CC(O)COc3ccc(C(C)=O)cc3)CC2)cc1` (stereo not drawn)?
Marburg entry inh: inconclusive; FMDV inh: inactive; HCMV antiviral: inactive; Lassa entry inh: inactive

Results for Cc1ccc(C(C[N+](=O)[O-])c2c(-c3ccccc3O)[nH][nH]c2=O)cc1 (stereo not drawn) ?
Marburg entry inh: inconclusive; FMDV inh: inconclusive; HCMV antiviral: -74.7; Lassa entry inh: inactive

How did Oc1ccc2c3c1OC1c4[nH]c5ccccc5c4C[C@@]4(O)C(C2)N(CC2CC2)CC[C@]314 (stereo partly drawn) do in these assays?
FMDV inh: inactive; HCMV antiviral: inactive

How did Cc1ccc(S(=O)(=O)Nc2ccncc2)c(C)c1 do in these assays?
Marburg entry inh: inactive; FMDV inh: inactive; HCMV antiviral: inactive; Lassa entry inh: inactive

How did CCOC(=O)N1CC=C2C(C#N)=C(N)C(C#N)(C#N)[C@H](c3cccs3)C2C1 (stereo partly drawn) do in these assays?
Marburg entry inh: inconclusive; FMDV inh: inconclusive; HCMV antiviral: inactive; Lassa entry inh: inactive

What do the screens show for `COc1cc(NC(=O)c2cccc([N+](=O)[O-])c2C)ccc1NC(=O)c1ccco1`?
Marburg entry inh: inconclusive; FMDV inh: inactive; HCMV antiviral: inactive; Lassa entry inh: inconclusive

Results for O=C(NNC(=O)c1ccc2ccccc2c1O)NC1CCCCC1 ?
FMDV inh: inactive; HCMV antiviral: inactive

What do the screens show for `CN(C)S(=O)(=O)c1ccc(Cl)c(C(=O)Nc2cccc([N+](=O)[O-])c2)c1`?
FMDV inh: inconclusive; HCMV antiviral: -65

How did O=C(CCC(=O)Nc1ccc(Br)cc1)N/N=C/c1cc([N+](=O)[O-])ccc1O do in these assays?
Marburg entry inh: inconclusive; FMDV inh: inactive; HCMV antiviral: inactive; Lassa entry inh: inconclusive

What do the screens show for `CC1(OC(=O)C2CCCC2)C(=O)C=C2C=C3CCCCN3C=C2C1=O` (stereo not drawn)?
Marburg entry inh: inactive; FMDV inh: inactive

Results for CC1=C(C(=O)OCC2CCCCC2)C(c2ccc(F)cc2F)CC(=O)N1 (stereo not drawn) ?
Marburg entry inh: inconclusive; FMDV inh: inconclusive; HCMV antiviral: -105; Lassa entry inh: inactive

Results for COc1cc(/C=N/NC(=O)CCc2ccccc2)ccc1O ?
Marburg entry inh: inconclusive; FMDV inh: inactive; HCMV antiviral: inactive; Lassa entry inh: 2.8µM

What do the screens show for `Cc1cc(C)cc(NS(=O)(=O)c2ccc(NC(=S)NC(=O)c3cccs3)cc2)c1`?
Marburg entry inh: 12µM; FMDV inh: inactive; HCMV antiviral: inactive; Lassa entry inh: 14µM

How did CN1CCN(C2CN(Cc3cn(Cc4ccccc4F)nn3)S(=O)(=O)C2)CC1 (stereo not drawn) do in these assays?
FMDV inh: inactive; HCMV antiviral: inactive; Lassa entry inh: inactive

What do the screens show for `Cc1c(S(=O)(=O)Nc2ccc(Br)cc2)c(=O)n(C)c(=O)n1C`?
FMDV inh: inactive; HCMV antiviral: inactive

What do the screens show for `CCC(OCC(O)CN1CCN(CCN2C(=O)c3cccc4cccc(c34)C2=O)CC1)c1ccccc1` (stereo not drawn)?
Marburg entry inh: inconclusive; FMDV inh: 28µM; HCMV antiviral: inconclusive; Lassa entry inh: inconclusive

Results for C#CC(=O)N(c1ccc(OC)c(OC)c1)C(C(=O)NC1CCCC1)c1cccs1 (stereo not drawn) ?
Marburg entry inh: 3.5µM; FMDV inh: inconclusive; HCMV antiviral: -99; Lassa entry inh: 7.9µM

Results for CC(Sc1nc2ccccc2c(=O)n1C)C(=O)NC1CCCCC1C (stereo not drawn) ?
Marburg entry inh: inactive; FMDV inh: inconclusive; Lassa entry inh: inactive

Screens (PubChem)
